Source: the OligoGym collection
Also: reference of the scale not given here.

What follows are sequences tested against SECISBP2L (assay: pooled miR-30 sensor sort-seq; sequence = guide strand). Details: shRNA.
In the case of TTGATCGACTATCAGGACCTGC, the sensor-assay potency score (higher = more potent) is reported as -0.0412. TAGTGTGAAAAGAAGCTGCAGT showed a sensor-assay potency score (higher = more potent) of 0.417. Sequence TAGTCCAGTATCTTCCTGGGAA has a sensor-assay potency score (higher = more potent) of -0.242. With TTGTTGAATATTCTCATCCTTA the sensor-assay potency score (higher = more potent) was -0.343. In the case of TTTCTGAATACTCTTGAGCTGT, the sensor-assay potency score (higher = more potent) is reported as -0.537. TACGCTAACAGGAACCAGCTTG showed a sensor-assay potency score (higher = more potent) of -0.34. TAGCTGAGGTAGTACTGCCTGT was tested, and the sensor-assay potency score (higher = more potent) was -0.712. TTGAAACCCATCTTCATCCTGT showed a sensor-assay potency score (higher = more potent) of 0.983. With TTCCTGGGAAACAATCTCCTGT the sensor-assay potency score (higher = more potent) was -0.00713. TATAACACACTTGATCTTGTTT was tested, and the sensor-assay potency score (higher = more potent) was 0.0597. With TTGCTGTGAAGCATCTACCAGA the sensor-assay potency score (higher = more potent) was -0.408. Work on TATAACATTATAGAGAGCCTCA yielded a sensor-assay potency score (higher = more potent) of -0.0315.

Each sequence was assayed against SECISBP2 in the same assay as above. Details: shRNA.
Work on TTGACATCTGCTGATAACTTGA yielded a sensor-assay potency score (higher = more potent) of -0.133. TTTGTTGTAGGAAGGATCCGAA showed a sensor-assay potency score (higher = more potent) of -0.00971. With TTTGATAACACTGCAGCTGGTT the sensor-assay potency score (higher = more potent) was 0.27. TTTGACTGTATCTTCTCACAGT gave a sensor-assay potency score (higher = more potent) of 0.358. Work on TAACACAAGCATCCACTTCTTT yielded a sensor-assay potency score (higher = more potent) of -0.191. Sequence TTGAGAGCAAACACAAAGGGAA has a sensor-assay potency score (higher = more potent) of -0.174. TTCGCTTATGGTAACCATCTGA gave a sensor-assay potency score (higher = more potent) of 0.0735. Work on TTCACTGTCAAACTTTTGCTGA yielded a sensor-assay potency score (higher = more potent) of -0.0289. TTTCAAACTATTCTCAGCGTAA showed a sensor-assay potency score (higher = more potent) of -0.344. In the case of TTTTCTTCTTAAACAGAGCTTT, the sensor-assay potency score (higher = more potent) is reported as -0.323. With TTGCAGTTCAGGAAAGTCCAGT the sensor-assay potency score (higher = more potent) was -0.458. For TAACATTTTTAGGATCTGCTGA, the sensor-assay potency score (higher = more potent) was 0.162.

Each sequence was assayed against SELL in the same assay as above. Details: shRNA.
Sequence TTGTCTCGGCAGAATCTTCTAG has a sensor-assay potency score (higher = more potent) of -0.184. Work on TTATTGATGATTTCTACACATT yielded a sensor-assay potency score (higher = more potent) of -1.76. In the case of TCACTTGACAGGTTGGTTCTGG, the sensor-assay potency score (higher = more potent) is reported as 0.848. TTGTATGGCAACTAAATCTGTG gave a sensor-assay potency score (higher = more potent) of -0.502. In the case of TAGGATTTGACCAGATTCCAGA, the sensor-assay potency score (higher = more potent) is reported as -0.318. TAATTGTCTCGGCAGAATCTTC was tested, and the sensor-assay potency score (higher = more potent) was -1.3. For TTAATCATTGAGAAACTTTTGT, the sensor-assay potency score (higher = more potent) was -0.0417. TTGATATAGATCTCCACGCAGT showed a sensor-assay potency score (higher = more potent) of -0.218. TTCAGTAAGAGATTTGTTGGTT showed a sensor-assay potency score (higher = more potent) of 0.629. TTCTCTTGGATTTCTTGCCTTT was tested, and the sensor-assay potency score (higher = more potent) was 0.216. With TAAATCTGTGTAATTGTCTCGG the sensor-assay potency score (higher = more potent) was 0.157. With TTTGACATATTGGACTAGGATT the sensor-assay potency score (higher = more potent) was -1.37.

What follows are sequences tested against SELO in the same assay as above. Details: shRNA.
TGTTTGTGAAGTCGGCACCGGT gave a sensor-assay potency score (higher = more potent) of -1.02. ATCTTCTGCAGGTAGTGCCTTT showed a sensor-assay potency score (higher = more potent) of -1.13. TTCCTCAGCACGTACTTCGGGT gave a sensor-assay potency score (higher = more potent) of -0.346. In the case of TTGAGCTGCAGCTCCCAGCGCT, the sensor-assay potency score (higher = more potent) is reported as -0.647.
